# Measurements taken from the OligoGym collection.
# Target: TNKS
# Assay: pooled miR-30 sensor sort-seq; sequence = guide strand
# Settings: shRNA
# Further: reference of the scale not given here.
row,Sequence,sensor-assay potency score (higher = more potent)
1,TTTTGCTGAAGGATCTGCCAGG,-0.435
2,TAACTTTAGCTAAGTCTGCTTC,-0.439
3,TGTTCTACAACATCCTTCCTTC,0.712
4,TATAGGTGTACTCTCACTCAGA,-0.676
5,TTTCATTAACATTTGCTCCTTT,0.974
6,TTGCATGAACATCAGCACCATG,-0.893
7,ATGAACATCAGCACCATGCTGA,0.272
8,TTAGCTAAGTCTGCTTCTCTGG,-0.647
9,TTCTCGAATAGTACTTTGCATC,-0.948
10,TTTAATAGCAGCTTCATGCAGA,0.637
11,TACTCTACAACAGACACGCGGT,-0.0381

# Target: TNP2
# Assay: as above
# Settings: shRNA
row,Sequence,sensor-assay potency score (higher = more potent)
1,TGGTTTTGTACACCTGCTGGAT,-0.833
2,TTGTACACCTGCTGGATCCTCT,-0.394
3,TTGGTTTTGTACACCTGCTGGA,0.278
4,TTTGGTGGTGGACTAGTGTTGG,-0.0566
5,TTTCTGTTCTTGGGGCAGCGGC,-1.14
6,TTTTGTGGCGCTTTGGTGGTGG,0.492
7,AAGTTCTTTCTGTTCTTGGGGC,-0.319
8,TTCTTTCTGTTCTTGGGGCAGC,-0.411
9,TACACCTGCTGGATCCTCTTGG,0.0749
10,TGGACTAGTGTTGGGACTCTGG,-0.968
11,TTGCCTTCCAAGTTCTTTCTGT,0.0693
12,TCTGTCTGCAACTCTGGCTGAA,-0.415
